Inconclusive results are not listed. Calls of active or inactive are those of the source. The calls were made as follows, unless noted: active = hit-call score of the fitted dose curve at least 0.9, where 1 is the maximum; inconclusive = response in the unintended direction; inactive = score below 0.9.
Tests used:
[1] = molecular target: Estrogen receptor (Homo sapiens) (UniProt P03372); experiment: CCTE_Deisenroth_AIME_384WELL_LUC_Active: CCTE's 384-well Estrogen Receptor Transactivation Assay with AIME metabolic competence (ERTA luciferase; metabolism positive), Deisenroth Lab (AID 2284030)
Estrogen receptor (Homo sapiens), sequence (P03372 whole entry, looked up): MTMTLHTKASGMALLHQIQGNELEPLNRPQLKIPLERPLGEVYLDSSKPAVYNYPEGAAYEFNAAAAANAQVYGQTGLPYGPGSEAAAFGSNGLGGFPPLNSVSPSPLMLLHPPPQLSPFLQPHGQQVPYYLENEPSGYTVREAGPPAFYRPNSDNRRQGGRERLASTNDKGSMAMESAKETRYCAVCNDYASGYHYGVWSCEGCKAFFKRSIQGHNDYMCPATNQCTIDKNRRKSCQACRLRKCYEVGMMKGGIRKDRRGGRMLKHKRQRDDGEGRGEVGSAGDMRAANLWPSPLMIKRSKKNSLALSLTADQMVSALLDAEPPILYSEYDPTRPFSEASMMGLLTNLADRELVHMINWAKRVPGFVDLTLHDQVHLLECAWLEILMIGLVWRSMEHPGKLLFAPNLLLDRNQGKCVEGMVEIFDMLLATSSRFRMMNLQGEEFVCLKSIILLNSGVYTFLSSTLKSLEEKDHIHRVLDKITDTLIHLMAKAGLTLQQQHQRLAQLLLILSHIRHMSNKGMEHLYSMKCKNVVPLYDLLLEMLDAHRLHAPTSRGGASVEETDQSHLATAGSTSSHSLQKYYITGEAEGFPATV
In short: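 Readout: bioluminescent luciferase induction in VM7Luc4E2 cells 24 hour after receiving medium from a 2 h rat hepatic S9 (induced, alginate microsphere) metabolism step. Concentrations 0.002 - 200 uM; activity scaled to 17beta-estradiol positive control.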

[2] = CCTE_Deisenroth_AIME_384WELL_CTox_Active: Cytotoxicity Assessment (CTOX) in CCTE's 384-well Estrogen Receptor Transactivation Assay with AIME metabolic competence (metabolism positive), Deisenroth Lab (AID 2284037);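 also: chemicals first conditioned 2 h by alginate-bound induced rat liver S9 before cells; activity means signal loss indicating cell death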
In short: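 Cytotoxicity in VM7Luc4E2 breast cells, 24 hour, measured as protease-substrate fluorescence loss, after 2-hour metabolic conditioning with induced rat hepatic S9 in alginate microspheres. Concentrations 0.002 - 200 uM, 10 points, bidirectional fitting.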

[3] = molecular target: Estrogen receptor (Homo sapiens) (UniProt P03372); experiment: CCTE_Deisenroth_AIME_384WELL_LUC_Inactive: CCTE's 384-well Estrogen Receptor Transactivation Assay without AIME metabolic competence (ERTA luciferase; metabolism negative), Deisenroth Lab (AID 2284038);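 also: VM7Luc4E2 breast cells given medium preincubated 2 h with S9-free microspheres; hits raise estrogen receptor luciferase signal so potencies reflect agonists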
In short: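 Chemicals (10-point series, 0.002 - 200 uM) were incubated 2 hours with alginate-water microsphere lids lacking S9, then the conditioned medium was transferred to VM7Luc4E2 breast cells for 24 hour. Luciferase induction was read by bioluminescence, fitted upward relative to 17beta-estradiol.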

[4] = CCTE_Shafer_MEA_dev_firing_rate_mean: CCTE's Neural Network Formation Assay for Mean Firing Rate, Shafer Lab (AID 2284031; active = hit-call score of the fitted dose curve at least 0.9, where 1 is the maximum; inactive = score below 0.9;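 as to AC50: curve fitted for loss of firing so AC50 reflects decreased mean firing rate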)
In short: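 Primary rat cortical neurons on 48-well, 16-electrode MEAs (PEI-coated, laminin at plating), exposed from day 0 with compound renewed at DIV 5 and 9. Spikes recorded DIV 5, 7, 9, 12; well-mean firing rate collapsed to trapezoidal AUC, loss-of-signal vs DMSO.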

[5] = CCTE_Shafer_MEA_dev_per_burst_spike_percent: CCTE's Neural Network Formation Assay for Percent of Spikes in a Burst, Shafer Lab (AID 2284032; active = hit-call score of the fitted dose curve at least 0.9, where 1 is the maximum; inactive = score below 0.9;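 as to AC50: fitted as a decrease in burst spike percentage below DMSO baseline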)
In short: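 Rat primary cortical neurons on 16-electrode MEA wells, dosed from plating day 0 for 12 days with renewal on DIV 5 and 9; spikes-in-bursts percentage averaged over bursting electrodes, collapsed as AUC across days 5, 7, 9, 12; loss direction versus DMSO.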

[6] = CCTE_Deisenroth_AIME_384WELL_CTox_Inactive: Cytotoxicity Assessment (CTOX) in CCTE's 384-well Estrogen Receptor Transactivation Assay without AIME metabolic competence (metabolism negative), Deisenroth Lab (AID 2284039);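 also: cell viability via live-cell protease substrate cleaved to fluorescent probe; cells exposed 24 h to medium preincubated 2 h with alginate-water beads without S9; loss of fluorescence signal means loss of viability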
In short: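 Fluorescence from a live-cell protease substrate, read after 24 h in VM7Luc4E2 cells, indicated viability. Test medium came from a 2 h AIME step without hepatic S9 (alginate-water microspheres); concentrations spanned 0.002 - 200 uM, single technical replicate per run.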

[7] = CCTE_Shafer_MEA_dev_active_electrodes_number: CCTE's Neural Network Formation Assay for Number of Active Electrodes, Shafer Lab (AID 2284040);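 as to AC50: potency for loss of active electrodes versus DMSO so lower counts are hits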
In short: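 Rat cortical primary cultures, 1.5 x 10^5 cells/well, PEI-coated MEA, laminin drop. Continuous exposure DIV 0–12; full media/compound change DIV 5, 9. Readout: electrodes with mean firing ≥5 spikes/min; AUC across days; loss vs DMSO.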

[8] = CCTE_Shafer_MEA_dev_burst_rate: CCTE's Neural Network Formation Assay for Burst Rate, Shafer Lab (AID 2284042; active = hit-call score of the fitted dose curve at least 0.9, where 1 is the maximum; inactive = score below 0.9;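 as to AC50: potency for loss of burst rate below DMSO control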)
In short: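 Developmental network assay measuring how 12-day exposure of rat cortical neuron cultures alters bursting on extracellular MEA recordings. Values are AUC of well-mean burst rate across four recording days, relative to DMSO vehicle.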

[9] = CCTE_Shafer_MEA_dev_bursting_electrodes_number: CCTE's Neural Network Formation Assay for Number of Bursting Electrodes, Shafer Lab (AID 2284043);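 as to AC50: potency is for loss of bursting electrodes relative to DMSO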
In short: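 Read-out is the per-well number of electrodes bursting at least once every 2 minutes, recorded on days 5, 7, 9 and 12 and collapsed by trapezoidal area under the curve. Cultures were primary rat cortical neurons on MEA plates, treated continuously from plating.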

[10] = CCTE_Shafer_MEA_dev_per_burst_interspike_interval: CCTE's Neural Network Formation Assay for Burst Interspike Interval, Shafer Lab (AID 2284044; active = hit-call score of the fitted dose curve at least 0.9, where 1 is the maximum; inactive = score below 0.9)
In short: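 Readout is the average time between spikes inside single-electrode bursts, taken as a well mean across bursting electrodes. Cortical neurons from rat developed networks on MEA plates under continuous 12-day exposure; recordings on days 5, 7, 9 and 12 were integrated by trapezoidal AUC.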

Measured: AC50

COc1cc(C=O)ccc1O
inactive: [1] | [2] | [3]

COc1ccc(C)cc1N
inactive: [1] | [3]

O=c1[nH]cc(F)c(=O)[nH]1
inactive: [1] | [3] | [6] | [10]
active: [4] 4.24 µM | [5] 1.47 µM | [7] 2.59 µM | [8] 1.58 µM | [9] 1.39 µM

CC(=O)Oc1ccccc1C(=O)O
not listed: [2] | [6] | [9]
inactive: all other assays above

Cc1cc(=O)[nH]c(=S)[nH]1
active: [9] 10 µM
inactive: all other assays above

CCCCCC(=O)O
inactive: [1] | [3] | [6]

NCCO
inactive: [1] | [2] | [3] | [6]

CC1(C)CC(N=C=O)CC(C)(CN=C=O)C1 (stereo not drawn)
inactive: [1] | [3]

C[C@]12C=CC(=O)C=C1CC[C@@H]1[C@@H]2C(=O)C[C@@]2(C)[C@H]1CC[C@]2(O)C(=O)CO
inactive: [1] | [2] | [3] | [6]

CC(C)c1ccc(C(=O)N=C(N)N)cc1S(C)(=O)=O
inactive: [4] | [5] | [7] | [8] | [9] | [10]

CC1=C(/C=C/C(C)=C/C=C/C(C)=C/CO)C(C)(C)CCC1
inactive: [1] | [3] | [6]

FC(F)(F)C(F)(F)C(F)(F)C(F)(F)C(F)(F)C(F)(F)CCI
inactive: [4] | [5] | [7] | [8] | [9] | [10]

Cc1cccc([N+](=O)[O-])c1C
inactive: [1] | [2] | [3] | [6]

Cc1ccc(C)c(C)c1
inactive: [3]

O=c1c(O)c(-c2ccc(O)c(O)c2)oc2cc(O)cc(O)c12
active: [1] 21.2 µM | [3] 139 µM | [6] 54.5 µM
inactive: [2]

Cc1ccc(C)c(O)c1C
inactive: [1] | [2] | [3] | [6]

CC1(C)NC(=O)NC1=O
inactive: [1] | [2] | [3] | [6]

Cc1ccc(C(C)C)c(O)c1
inactive: [1] | [3]

CCCCCCCCCCCCCCCCCC(=O)O
inactive: [1] | [2] | [3] | [6]

CN1CCCC1=O
inactive: [1] | [2] | [3] | [6]

CCNc1cccc(C)c1
inactive: [1] | [3] | [6]

Clc1cc(Cl)c(Cl)cc1Cl
inactive: [1] | [3]

Cc1ccc2ncccc2c1
inactive: [1] | [2] | [3]

CCOc1ccc2c(c1)C(C)=CC(C)(C)N2
active: [1] 34.5 µM
inactive: [2] | [3] | [6]

— PubChem BioAssay (EPA / NIEHS)
